Measurements as given in the supplement of paper PMC4466236.
Over roughly 33,000 sequences, “E-score (dimensionless, -0.5 to 0.5)” has its median near -0.058; the highest 2% begin near 0.35. The entries come from a sample that favours the highest values as a whole.

test system: MvaT; assay: PBM 8-mer E-score (mean of HK and ME arrays) (E-score (dimensionless, -0.5 to 0.5)); higher = stronger relative binding preference
Procedure, shortened: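 Full-length P. aeruginosa MvaT carrying an N-terminal glutathione S-transferase tag was tested by protein binding microarray following a previously described protocol. Two universal double-stranded 60-mer arrays, ME and HK, were used, each with a constant 25-mer primer region and a variable 35-mer region covering all 8-mers. The rank-based E-score is the mean of the two arrays, parsed with a custom script. Its range runs from -0.5 to 0.5 for each 8-mer.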

Going from AAAATACT to AAAATATT, the “PBM 8-mer E-score” value rises from 0.272 to 0.435.

First: TAAATATA
Second: GAAATATA
The “PBM 8-mer E-score” value of the first is higher: 0.442 for the first, 0.408 for the second.

Going from GAAATATC to CAAATATC, the “PBM 8-mer E-score” value rises from 0.227 to 0.233.

Compared with CAAATATG, CAAATATA is higher in “PBM 8-mer E-score” value: 0.264 for the first, 0.433 for the second.

First: AAAATAGT
Second: GAAATAGA
The “PBM 8-mer E-score” value of the first is higher: 0.228 for the first, 0.158 for the second.

Going from GGCGTCCA to AGGTCCTG, the “PBM 8-mer E-score” value rises from -0.193 to -0.144.

Compared with AACGGGCA, CTCTATCC is higher in “PBM 8-mer E-score” value: -0.142 for the first, -0.0794 for the second.

First: TCGCCAAA
Second: ATATCGCA
The “PBM 8-mer E-score” value of the first is lower: -0.0154 for the first, 0.208 for the second.

First: TCCGTCAA
Second: CCGACACG
The “PBM 8-mer E-score” value of the first is higher: -0.111 for the first, -0.209 for the second.

First: AAAATATG
Second: AAAATATC
The “PBM 8-mer E-score” value of the first is lower: 0.251 for the first, 0.314 for the second.

First: AAAATATA
Second: CAATATAG
The “PBM 8-mer E-score” value of the first is higher: 0.43 for the first, 0.331 for the second.

Going from CAATATAA to GAATATAA, the “PBM 8-mer E-score” value falls from 0.404 to 0.38.

Going from CAATATCC to TAATATAA, the “PBM 8-mer E-score” value rises from 0.127 to 0.463.

First: GAATATAC
Second: CAATATAC
The “PBM 8-mer E-score” value of the first is lower: 0.298 for the first, 0.386 for the second.

Compared with TAATAGAA, TAATCTAA is higher in “PBM 8-mer E-score” value: 0.254 for the first, 0.292 for the second.

Going from GAATAGAA to GAATATCA, the “PBM 8-mer E-score” value rises from 0.105 to 0.209.

Going from CAATAAAC to CGGTACTA, the “PBM 8-mer E-score” value falls from 0.254 to -0.0157.

Going from ATTTCGTC to CCATCAAC, the “PBM 8-mer E-score” value falls from 0.0525 to -0.145.

First: GCCTAAAA
Second: AAAGTGAT
The “PBM 8-mer E-score” value of the first is lower: -0.0431 for the first, 0.155 for the second.

Going from GAGCCATA to CACTCCTG, the “PBM 8-mer E-score” value falls from -0.0175 to -0.121.

Going from TGATCTAA to AAATATAC, the “PBM 8-mer E-score” value rises from 0.0137 to 0.333.

First: AAATATAG
Second: AAATATAA
The “PBM 8-mer E-score” value of the first is lower: 0.332 for the first, 0.442 for the second.

First: GAGTACAC
Second: AAATGCCT
The “PBM 8-mer E-score” value of the first is higher: -0.00583 for the first, -0.0883 for the second.

Compared with AATTCGAC, CTTGCAAG is higher in “PBM 8-mer E-score” value: -0.053 for the first, 0.114 for the second.

Compared with ATATAGTG, ATATAGTC is higher in “PBM 8-mer E-score” value: 0.329 for the first, 0.361 for the second.

Going from CTATAGTC to CTATAGTA, the “PBM 8-mer E-score” value rises from -0.0729 to 0.223.

Going from ATATAGTA to GTATAGTA, the “PBM 8-mer E-score” value falls from 0.399 to 0.233.

Going from CGTTGACC to AAATCAGC, the “PBM 8-mer E-score” value rises from -0.113 to 0.0494.

Going from TAAACTGA to AAAACTTC, the “PBM 8-mer E-score” value falls from 0.205 to 0.149.

Compared with TAAACTTA, ACAACTTA is higher in “PBM 8-mer E-score” value: 0.352 for the first, 0.357 for the second.

Compared with GAAACTTA, ACAACTGA is lower in “PBM 8-mer E-score” value: 0.235 for the first, 0.0852 for the second.

Compared with AAAACTTT, CAAACTTA is lower in “PBM 8-mer E-score” value: 0.354 for the first, 0.272 for the second.

Going from ACAACTTG to AAAACTTA, the “PBM 8-mer E-score” value rises from 0.237 to 0.386.

First: AAAACTGA
Second: AAAACTTG
The “PBM 8-mer E-score” value of the first is lower: 0.0579 for the first, 0.1 for the second.

First: CAACACTA
Second: CGGCACAC
The “PBM 8-mer E-score” value of the first is higher: 0.11 for the first, -0.0132 for the second.

Going from CTATTTCA to ACAGTGCA, the “PBM 8-mer E-score” value falls from 0.00869 to -0.0545.

Compared with CCGCACGG, ACTACTTA is higher in “PBM 8-mer E-score” value: -0.212 for the first, 0.377 for the second.

Going from CAAACTAC to CCTACTTA, the “PBM 8-mer E-score” value rises from 0.248 to 0.251.

Compared with CAAACTAA, TAAACTAA is lower in “PBM 8-mer E-score” value: 0.376 for the first, 0.34 for the second.

Going from ACTACTTC to ACATTGCC, the “PBM 8-mer E-score” value falls from 0.117 to 0.0616.

Going from ATCTTCCC to ATTGGTGG, the “PBM 8-mer E-score” value rises from -0.117 to 0.00541.

First: TGATAACA
Second: CACGCTCG
The “PBM 8-mer E-score” value of the first is higher: 0.16 for the first, -0.168 for the second.

Compared with AATAGAAG, ATATTTTA is higher in “PBM 8-mer E-score” value: 0.0707 for the first, 0.43 for the second.

With GTATTTTA the “PBM 8-mer E-score” value was 0.37.
